Measurements published in PubChem BioAssay.
“And” between values parts separate entries of the source, which are not always exact repeats. Identical values can stand only once. The source made the active and inactive calls.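 The calls were made as follows, unless noted: active = visually confirmed hit in the image check and inhibition above 20%; inconclusive = visually confirmed hit but inhibition not above 20%; inactive = no visual hit in the image check.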

Assay: reduction of polyQ htt aggregates in cells – imaging, exon1htt(103Q)mCFP cells, high-content imaging, primary screen (AID 483;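 active = visual image review flags a hit and inhibition of aggregation exceeds 20%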;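 also: compound exposure lasted 3 days before fixation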;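 as to nuclei count: percent of the per-plate median nuclei count of sample wells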)
Conditions: exon1htt(103Q)mCFP cell line, aggregate imaging, at 2 µM; inhibition of aggregation: stronger effect = higher value; nuclei count: measured here: cell count, toxicity
With N#CC1=C(N)N(c2ccccc2)C(c2ccccc2)C1(C#N)C#N (stereo not given) the inhibition of aggregation was -8% (inactive) and the nuclei count was 97.6%. With COCc1cc(=O)[nH]c(Nc2nc3ccccc3o2)n1 the nuclei count was 87.4% and the inhibition of aggregation was 5.2% (inactive). With O=C(O)c1cc(=O)cc(C(=O)O)[nH]1 the nuclei count was 98% and the inhibition of aggregation was 0.2% (inactive). With Cc1cc(C)n(S(=O)(=O)Cc2ccccc2)n1 the nuclei count was 100% and the inhibition of aggregation was -5.2% (inactive). In the case of Cn1c(Cl)cnc1C1CC(=O)c2cc(Cl)ccc2O1 (stereo not given), the nuclei count is reported as 0.8%. For CCOC(=O)CC(C#N)c1cn(C)c2ccccc12 (stereo not given), the inhibition of aggregation was 2.2% (inactive) and the nuclei count was 104%. With CCOC(=O)C1=C(CSc2nc(C)cc(C)c2C#N)OC(N)=C(C#N)C1c1cccs1 (stereo not given) the nuclei count was 102% and the inhibition of aggregation was -14.2% (inactive). With Cc1ccc(N(CC2=NCCN2)c2cccc(O)c2)cc1 the inhibition of aggregation was -6.5% (inactive) and -10.5% (inactive) and the nuclei count was 106% and 78.7%. In the case of O=c1cc(NCc2ccccc2)nc2n1CCCS2, the inhibition of aggregation is reported as -16.3% (inactive) and the nuclei count is reported as 94.5%. For COc1ccc2c(C)nc(Nc3nc(C)cc(C)n3)nc2c1, the inhibition of aggregation was -15.4% (inactive) and the nuclei count was 116%. With Fc1cc(F)c(F)c(SCCc2ccncc2)c1F the inhibition of aggregation was -11.2% (inactive) and the nuclei count was 104%. With CN1CCN(C2=Nc3ccccc3Oc3ccc(Cl)cc32)CC1 the inhibition of aggregation was -4.5% (inactive) and the nuclei count was 91.8%. In the case of COc1cccc2c1C(=O)c1c(O)c3c(c(O)c1C2=O)C[C@@](O)(C(=O)CO)C[C@@H]3O[C@H]1C[C@H](N)[C@H](O)[C@H](C)O1, the nuclei count is reported as 2.5% and the inhibition of aggregation is reported as 23.4% (inactive). With O=C(c1ccc2c(c1)OCCO2)N1CCCCC1 the nuclei count was 106% and the inhibition of aggregation was -3.4% (inactive). For Nc1ccc(S(=O)(=O)Nc2ncccn2)cc1, the inhibition of aggregation was -4.1% (inactive) and the nuclei count was 87.5%. For COc1ccccc1C1C(C#N)=C(N)Oc2cc(C)n(Cc3ccccn3)c(=O)c21 (stereo not given), the nuclei count was 99.3% and the inhibition of aggregation was 12% (inactive). For COC(=O)c1cc(=O)n2c(-c3ccc(OC)cc3)csc2n1, the inhibition of aggregation was 8.7% (inactive) and the nuclei count was 104%. With COc1ccccc1OCC(O)COC(N)=O (stereo not given) the inhibition of aggregation was -4.9% (inactive) and the nuclei count was 109%. In the case of Clc1ccc2c(c1)C(N1CCNCC1)=Nc1ccccc1O2, the inhibition of aggregation is reported as 16.3% (inactive) and the nuclei count is reported as 73.5%. With CC[C@H](C)C(=O)O[C@H]1C[C@@H](C)C=C2C=C[C@H](C)[C@H](CC[C@@H]3C[C@@H](O)CC(=O)O3)[C@H]21 the nuclei count was 105% and the inhibition of aggregation was 0.4% (inactive). Cc1ccc(C2C3CN(C(C)C)CC=C3C(C#N)=C(N)C2(C#N)C#N)cc1 (stereo not given) showed a nuclei count of 99.1%.

Assay: endothelial E-selectin expression blockers – imaging, HUVEC, immunofluorescence, MLSMR starter and 10KST1 sets, primary screen (AID 487);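 as to inhibition: signal is fraction of cell area covered by stained E-selectin grains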;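 as to nuclei count: 100% = median nuclei count of all wells on the same plate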
Conditions: HUVEC TNFalpha-induced E-selectin immunofluorescence imaging, at 2 µM; inhibition: stronger effect = higher value; nuclei count: measured here: cell number, toxicity
In the case of N#CC1=C(N)N(c2ccccc2)C(c2ccccc2)C1(C#N)C#N (stereo not given), the inhibition is reported as 7.2% (inactive) and the nuclei count is reported as 132%. With CC(C)NCC(O)COc1cccc2[nH]ccc12 (stereo not given) the nuclei count was 126% and the inhibition was -58% (inactive). In the case of COCc1cc(=O)[nH]c(Nc2nc3ccccc3o2)n1, the nuclei count is reported as 95.2% and the inhibition is reported as -16% (inactive). In the case of O=C(O)c1cc(=O)cc(C(=O)O)[nH]1, the inhibition is reported as -58.7% (inactive) and the nuclei count is reported as 188%. For Cc1cc(C)n(S(=O)(=O)Cc2ccccc2)n1, the inhibition was -49.2% (inactive) and the nuclei count was 105%. With Cn1c(Cl)cnc1C1CC(=O)c2cc(Cl)ccc2O1 (stereo not given) the nuclei count was 112% and the inhibition was -161% (inactive). In the case of CCOC(=O)CC(C#N)c1cn(C)c2ccccc12 (stereo not given), the nuclei count is reported as 135% and the inhibition is reported as 8.5% (inactive). In the case of CCCC(=O)Nc1ccc(OCC(O)CNC(C)C)c(C(C)=O)c1 (stereo not given), the inhibition is reported as -70.6% (inactive) and the nuclei count is reported as 120%. With CC1(C)SC2[C@H](NC(=O)C(NC(=O)N3CCNC3=O)c3ccccc3)C(=O)N2C1C(=O)O (stereo not given in full) the inhibition was -58.5% (inactive) and the nuclei count was 117%. With CCOC(=O)C1=C(CSc2nc(C)cc(C)c2C#N)OC(N)=C(C#N)C1c1cccs1 (stereo not given) the inhibition was -103% (inactive) and the nuclei count was 95%. With Cc1ccc(N(CC2=NCCN2)c2cccc(O)c2)cc1 the nuclei count was 136% and 125% and the inhibition was -44.6% (inactive) and -23.4% (inactive). With Cc1cc(NS(=O)(=O)c2ccc(N)cc2)no1 the nuclei count was 117% and the inhibition was -43.4% (inactive). With CN1CCN(C2=Nc3ccccc3Oc3ccc(Cl)cc32)CC1 the inhibition was -3.4% (inactive) and the nuclei count was 105%. In the case of Cc1cnc(NC(=O)C2=C(O)c3ccccc3S(=O)(=O)N2C)s1, the nuclei count is reported as 112% and the inhibition is reported as -46.4% (inactive). For O=S(=O)(c1cccc2cnccc12)N1CCCNCC1, the inhibition was -37.4% (inactive) and the nuclei count was 120%. In the case of CC(C)Cc1ccc(C(C)C(=O)O)cc1 (stereo not given), the nuclei count is reported as 132% and the inhibition is reported as -67.2% (inactive). In the case of C[C@H](CS)C(=O)N1CCC[C@H]1C(=O)O, the inhibition is reported as -80.8% (inactive) and the nuclei count is reported as 124%. For COC(=O)C1=C(C)NC(C)=C(C(=O)OC)C1c1ccccc1[N+](=O)[O-], the inhibition was -80.3% (inactive) and the nuclei count was 116%. For O=C(c1ccc2c(c1)OCCO2)N1CCCCC1, the inhibition was -38.6% (inactive) and the nuclei count was 122%. In the case of Nc1ccc(S(=O)(=O)Nc2ncccn2)cc1, the inhibition is reported as -68.8% (inactive) and the nuclei count is reported as 130%. In the case of COc1ccccc1C1C(C#N)=C(N)Oc2cc(C)n(Cc3ccccn3)c(=O)c21 (stereo not given), the nuclei count is reported as 122% and the inhibition is reported as -46.2% (inactive). With CC(=O)O[C@H]1C(=O)[C@]2(C)[C@H]([C@H](OC(=O)c3ccccc3)[C@]3(O)C[C@H](OC(=O)[C@H](O)[C@@H](NC(=O)c4ccccc4)c4ccccc4)C(C)=C1C3(C)C)[C@]1(OC(C)=O)CO[C@@H]1C[C@@H]2O the inhibition was -188% (inactive) and the nuclei count was 105%. For CCC(=O)O[C@@H]1CC(=O)O[C@H](C)CC=CC=C[C@@H](O)[C@H](C)C[C@H](CC=O)[C@H](O[C@H]2O[C@H](C)[C@@H](O[C@H]3C[C@@](C)(O)[C@@H](OC(=O)CC)[C@H](C)O3)[C@H](N(C)C)[C@H]2O)[C@H]1OC, the nuclei count was 120% and the inhibition was -105% (inactive). For CCCn1c(=O)[nH]c(=O)c2[nH]cnc21, the nuclei count was 137% and the inhibition was -98.8% (inactive). In the case of CC[N+](C)(C)Cc1ccccc1Br, the inhibition is reported as -101% (inactive) and the nuclei count is reported as 123%. With COC(=O)c1cc(=O)n2c(-c3ccc(OC)cc3)csc2n1 the nuclei count was 133% and the inhibition was -46.8% (inactive). With COc1cc2nc(N3CCN(C(=O)c4ccco4)CC3)nc(N)c2cc1OC the nuclei count was 128% and the inhibition was -130% (inactive). For Cc1nnc(SCC2=C(C(=O)O)N3C(=O)[C@@H](NC(=O)Cn4cnnn4)[C@H]3SC2)s1, the nuclei count was 125% and the inhibition was -103% (inactive). For Clc1ccc2c(c1)C(N1CCNCC1)=Nc1ccccc1O2, the inhibition was -61.7% (inactive) and the nuclei count was 119%. With CC1(C)S[C@@H]2[C@H](NC(=O)[C@H](C(=O)O)c3ccsc3)C(=O)N2[C@H]1C(=O)O the inhibition was -44% (inactive) and the nuclei count was 99.7%. For O=C(O)c1cc(=O)c2c(OCC(O)COc3cccc4oc(C(=O)O)cc(=O)c34)cccc2o1, the nuclei count was 106% and the inhibition was -78.3% (inactive). In the case of CC[C@H]1OC(=O)C[C@@H](O)[C@H](C)[C@@H](O[C@@H]2O[C@H](C)C[C@H](N(C)C)[C@H]2O)[C@@H](CC=O)C[C@@H](C)C(=O)C=C[C@]2(C)O[C@H]2[C@@H]1C, the inhibition is reported as -120% (inactive) and the nuclei count is reported as 116%. In the case of O=C(O)CCNC(=O)c1ccccc1, the inhibition is reported as -50.2% (inactive) and the nuclei count is reported as 97.2%. In the case of CC[C@H](C)C(=O)O[C@H]1C[C@@H](C)C=C2C=C[C@H](C)[C@H](CC[C@@H]3C[C@@H](O)CC(=O)O3)[C@H]21, the inhibition is reported as -93.9% (inactive) and the nuclei count is reported as 122%. With Cc1ccc(C2C3CN(C(C)C)CC=C3C(C#N)=C(N)C2(C#N)C#N)cc1 (stereo not given) the inhibition was -85.5% (inactive) and the nuclei count was 145%.
